The campaign covered roughly 3,200 compounds. About 300 (9.4%) showed activity. The list comes from a sample in which actives are over-represented; it also holds similar structures and randomly drawn compounds.
Test system: A673/TR/shEF
Test: cell viability (LOESS-normalised, relative to median of negative controls) (log2 ratio); higher = more viable cells (less compound effect), active = hit call of the paper (over 3 MAD below the median)
Conditions: treatment time: 72 h
Summary of the method: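 Doxycycline, present or absent from 24 h before compounds, was used to induce EWS-FLI1 shRNA knockdown in A673/TR/shEF Ewing sarcoma cells at 1,500 per well in 384-well plates. Cells then received library compounds at two or more concentrations, or DMSO controls, for three days. Viability was measured by CellTiter-Glo luminescence on an Envision reader, and per-plate LOESS correction, division by the negative-control median and log2 transformation followed.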

[1] = 0.25 µM, library screen: screen1, EWS-FLI1 expression: high (no doxycycline)
[2] = 0.25 µM, library screen: screen1, EWS-FLI1 expression: low (doxycycline-induced shRNA knockdown)
[3] = 2.5 µM, library screen: screen1, EWS-FLI1 expression: high (no doxycycline)
[4] = 2.5 µM, library screen: screen1, EWS-FLI1 expression: low (doxycycline-induced shRNA knockdown)
[5] = 0.25 µM, library screen: screen2, EWS-FLI1 expression: high (no doxycycline)
[6] = 0.25 µM, library screen: screen2, EWS-FLI1 expression: low (doxycycline-induced shRNA knockdown)
[7] = 2.5 µM, library screen: screen2, EWS-FLI1 expression: high (no doxycycline)
[8] = 2.5 µM, library screen: screen2, EWS-FLI1 expression: low (doxycycline-induced shRNA knockdown)
[9] = 0.025 µM, library screen: screen2, EWS-FLI1 expression: high (no doxycycline)
[10] = 0.025 µM, library screen: screen2, EWS-FLI1 expression: low (doxycycline-induced shRNA knockdown)
[11] = 25 µM, library screen: screen2, EWS-FLI1 expression: high (no doxycycline)
[12] = 25 µM, library screen: screen2, EWS-FLI1 expression: low (doxycycline-induced shRNA knockdown)

Measured: cell viability (log2)

CCCCOC(=O)c1ccccc1C(=O)OCc1ccccc1
inactive: [1] 0.109 | [2] 0.0867 | [3] 0.0605 | [4] 0.00546

C[C@@H]1c2cc(O)c(O)cc2CCN1C
inactive: [5] 0.203 | [6] 0.114 | [7] 0.129 | [8] 0.102

C[N+]1(C)C2CC(OC(=O)C(CO)c3ccccc3)CC1C1OC12 (stereo not given)
inactive: [1] 0.0929 | [2] 0.0137 | [3] 0.182 | [4] 0.0439

CC(C)(C)c1cc(C=C(C#N)C#N)cc(C(C)(C)C)c1O
inactive: 0.025 µM, library screen: screen1, EWS-FLI1 expression: high (no doxycycline) 0.176 | 0.025 µM, library screen: screen1, EWS-FLI1 expression: low (doxycycline-induced shRNA knockdown) 0.0512 | [1] 0.092 | [2] 0.0707 | [5] 0.104 | [6] 0.0526 | [4] -0.0795 | [7] 0.0132 | [8] 0.112
active: [3] -1.1 | 25 µM, library screen: screen1, EWS-FLI1 expression: high (no doxycycline) -3.7 | 25 µM, library screen: screen1, EWS-FLI1 expression: low (doxycycline-induced shRNA knockdown) -2.45

CCC1C2CC3[C@@H]4N(C)c5ccccc5[C@]45CC(C2[C@H]5O)N3[C@@H]1O (stereo not given in full)
inactive: [1] 0.014 | [2] -0.00944 | [3] 0.104 | [4] 0.0619

CCC(=O)Nc1ccc(Cl)c(Cl)c1
inactive: [1] 0.114 | [2] -0.0209 | [3] 0.0655 | [4] 0.0703

CC(=O)[O][Hg][c]1ccccc1
active: [1] -0.557 | [3] -2.86 | [4] -2.46
inactive: [2] -0.147

NCC(=O)c1ccccc1
inactive: [1] 0.0631 | [2] 0.0462 | [3] 0.0615 | [4] -0.00509

CCCN1CCCC2Cc3[nH]ncc3CC21 (stereo not given)
inactive: [5] 0.135 | [6] 0.086 | [7] 0.231 | [8] 0.107

C[C@@H]1C[C@@H]([C@H](O)CC2CC(=O)NC(=O)C2)C(=O)[C@@H](C)C1
active: [3] -0.514 | [4] -0.278 | [7] -0.922 | [8] -0.399 | [11] -2.23 | [12] -1.54
inactive: [9] 0.156 | [10] 0.119 | [1] 0.141 | [2] 0.0197 | [5] 0.0548 | [6] 0.0334

COc1ccc(CN2CCN(Cc3cccc(OC)c3)CC2)cc1
inactive: [1] -9.1e-05 | [2] 0.123 | [3] 0.136 | [4] 0.0992

ClC(Cl)=C(c1ccc(Cl)cc1)c1ccc(Cl)cc1
inactive: [1] 0.0882 | [2] 0.047 | [3] 0.0599 | [4] 0.0669

CC[C@H]1CN2CC[C@H]1C[C@@H]2[C@@H](O)c1ccnc2ccc(OC)cc12
inactive: [1] 0.074 | [2] 0.121 | [3] 0.133 | [4] 0.0925

COc1cc(C[C@@H](C)N)c(OC)cc1I
inactive: [5] 0.178 | [6] 0.0876 | [7] 0.142 | [8] 0.145

CCCC1CCCCN1 (stereo not given)
inactive: [1] 0.115 | [2] 0.153 | [3] 0.172 | [4] 0.128

CC(Cc1ccc(O)cc1)NCC(O)c1cc(O)cc(O)c1 (stereo not given)
inactive: [1] 0.143 | [2] 0.0538 | [5] 0.23 | [6] 0.0381 | [3] 0.142 | [4] 0.063 | [7] 0.166 | [8] 0.00325

CCCCCCCCCCCCCC(=O)O[C@@H]1[C@@H](C)[C@@]2(O)[C@@H](C=C(CO)C[C@]3(O)C(=O)C(C)=C[C@@H]23)[C@@H]2C(C)(C)[C@]12OC(C)=O
active: [5] -0.184 | [6] -0.159 | [7] -0.478 | [8] -0.292

Oc1ccc2c3c1O[C@H]1c4[nH]c5ccccc5c4C[C@@]4(O)C(C2)N(CC2CC2)CCC314 (stereo not given in full)
inactive: [5] 0.0893 | [6] 0.051 | [7] 0.0722 | [8] 0.0157

C[C@]12CCC3C(CC[C@H]4C[C@H](O)CC[C@]34C)C1CC[C@@H]2C(=O)CO (stereo not given in full)
inactive: [5] 0.139 | [6] 0.0931 | [7] 0.0348 | [8] 0.0492

ClC1=C(Cl)C2(Cl)C3C(Cl)C(Cl)CC3C1(Cl)C2(Cl)Cl (stereo not given)
inactive: [1] 0.143 | [2] 0.19 | [3] 0.185 | [4] 0.0908

CC(N)C(O)c1ccc(O)c(O)c1 (stereo not given)
inactive: [1] 0.119 | [2] 0.0592 | [3] 0.146 | [4] 0.151

C#CCN[C@H](C)Cc1ccccc1
inactive: [5] 0.265 | [6] 0.101 | [7] 0.0823 | [8] 0.137

COc1cc2c(cc1OC)C1C(=O)c3ccc(O)c(CC=C(C)C)c3OC1CO2 (stereo not given)
inactive: [1] 0.0263 | [2] 0.0494 | [3] 0.046 | [4] 0.0598

COc1cc2c(cc1OC)[C@@H]1C(=O)c3ccc4oc(C(C)C)cc4c3O[C@@H]1CO2
inactive: [1] 0.0223 | [2] 0.0518 | [4] -0.129
active: [3] -0.307

C=C(C)[C@H]1Cc2c(ccc3c2O[C@@H]2COc4cc(OC)c(OC)cc4[C@@H]2C3=O)O1
inactive: [9] 0.0593 | [10] 0.0961
active: [1] -1.71 | [2] -0.663 | [5] -0.962 | [6] -0.539 | [3] -2.87 | [4] -1.24 | [7] -2.41 | [8] -0.955 | [11] -3.79 | [12] -1.03

COc1cc2c(cc1OC)-c1c(oc3c4c(ccc3c1=O)OC(C(C)C)C4)CO2 (stereo not given)
inactive: [1] 0.0422 | [2] 0.0484 | [3] 0.122 | [4] 0.0221

C=C(C)[C@H]1Cc2c(ccc3c(=O)c4c(oc23)COc2cc(OC)c(OC)cc2-4)O1
inactive: [1] 0.0952 | [2] -0.0101 | [3] 0.0848 | [4] -0.0847

COc1cc2c(cc1OC)[C@H]1C(=O)c3ccc4c(c3O[C@H]1CO2)C[C@@H](C(C)C)O4
active: [1] -1.56 | [2] -0.67 | [3] -2.2 | [4] -0.747

CCOP(=S)(OCC)SCn1c(=O)oc2cc(Cl)ccc21
inactive: [1] 0.0867 | [2] 0.153 | [3] 0.166 | [4] 0.163

CCOCN(C(=O)CCl)c1c(C)cccc1CC
inactive: [1] 0.105 | [2] 0.0121 | [3] 0.0903 | [4] -0.17

CC(=O)O[C@@H]1C2CC[C@@H]3C1(C[C@@H](O)[C@@]1(O)[C@@H](C[C@H](O)C1(C)C)[C@]3(C)O)C[C@@]2(C)O (stereo not given in full)
inactive: [1] 0.0646 | [2] 0.00107 | [3] 0.0644 | [4] 0.0594

COc1cc2occc2c2oc(=O)ccc12
inactive: [1] 0.133 | [2] -0.00777 | [3] 0.146 | [4] 0.0199

CCOC(=O)CC(SP(=S)(OC)OC)C(=O)OCC (stereo not given)
inactive: [1] 0.0518 | [2] 0.0626 | [3] 0.101 | [4] 0.14

CN[C@@H]1[C@@H](O)[C@@H](O[C@@H]2[C@@H](O)[C@H](O[C@H]3O[C@H](CN)CC[C@H]3N)[C@@H](N)C[C@H]2N)OC[C@]1(C)O
inactive: [1] 0.0502 | [2] -0.0312 | [3] 0.184 | [4] 0.0476

CC1(C)C2CC(=O)[C@]3(C)C(CC[C@@]4(C)[C@H](c5ccoc5)OC(=O)[C@H]5O[C@]543)[C@@]2(C)C=C[C@@H]1O (stereo not given in full)
inactive: [1] 0.0868 | [2] 0.0799 | [3] 0.177 | [4] 0.105

Oc1cc2c(cc1O)[C@H]1c3ccccc3CN[C@@H]1CC2
inactive: [5] 0.0852 | [6] -0.0099 | [7] 0.117 | [8] 0.00998

CC(C)N(CCC(C(N)=O)(c1ccccc1)c1ccccn1)C(C)C (stereo not given)
inactive: [1] 0.118 | [2] 0.068 | [5] 0.102 | [6] 0.0965 | [3] 0.167 | [4] 0.146 | [7] 0.0737 | [8] 0.0918

O=S1OCC2C(CO1)C1(Cl)C(Cl)=C(Cl)C2(Cl)C1(Cl)Cl (stereo not given)
inactive: [1] 0.126 | [2] 0.0993 | [3] 0.0998 | [4] -2.97

COc1ccc(CCN)cc1O
inactive: [5] 0.19 | [6] 0.105 | [7] 0.0411 | [8] 0.0823

CC1(C)C2C[C@@H](O)[C@]3(C)C(CC[C@@]4(C)[C@H](c5ccoc5)OC(=O)[C@H]5O[C@]543)[C@@]2(C)[C@@H](O)C[C@H]1O (stereo not given in full)
inactive: [1] 0.0675 | [2] 0.0959 | [3] 0.135 | [4] 0.0584

C[N+]1(C)[C@H]2CC(OC(=O)C(CO)c3ccccc3)C[C@H]1[C@H]1O[C@H]12 (stereo not given in full)
inactive: [5] 0.258 | [6] 0.0872 | [7] 0.133 | [8] -0.00973

CO[C@H]1[C@H](O)[C@H](O[C@H]2CC[C@@]3(C)[C@H](CC[C@@H]4[C@@H]3CC[C@]3(C)[C@@H](C5=CC(=O)OC5)CC[C@]43O)C2)O[C@@H](C)[C@@H]1O
inactive: [1] 0.0843 | [2] 0.064
active: [3] -4.02 | [4] -4.27

CO[C@H]1[C@H](O)[C@H](O[C@H]2CC[C@@]3(C=O)[C@H](CC[C@@H]4[C@@H]3CC[C@]3(C)[C@@H](C5=CC(=O)OC5)CC[C@]43O)C2)O[C@@H](C)[C@@H]1O
active: [1] -3.17 | [2] -3.22 | [3] -3.52 | [4] -4.22

C[C@@H]1[C@H](O)[C@@H](C)/C=C/C=C/CC/C=C/C=C/C=C/C=C/C(O[C@H]2O[C@H](C)[C@@H](O)[C@H](N)[C@@H]2O)CC2O[C@](O)(CC(O)C(O)CCC(O)CC(O)CC(O)CC(=O)O[C@H]1C)CC(O)C2C(=O)O (stereo not given in full)
inactive: 0.103 µM, library screen: screen3, EWS-FLI1 expression: high (no doxycycline) 0.0278 | 0.103 µM, library screen: screen3, EWS-FLI1 expression: low (doxycycline-induced shRNA knockdown) 0.00627 | [1] 0.0655 | [2] 0.0679 | 0.308 µM, library screen: screen3, EWS-FLI1 expression: high (no doxycycline) 0.00683 | 0.308 µM, library screen: screen3, EWS-FLI1 expression: low (doxycycline-induced shRNA knockdown) 0.0137 | 0.926 µM, library screen: screen3, EWS-FLI1 expression: high (no doxycycline) 0.00828 | 0.926 µM, library screen: screen3, EWS-FLI1 expression: low (doxycycline-induced shRNA knockdown) 0.0539 | [3] 0.133 | [4] 0.104 | 2.8 µM, library screen: screen3, EWS-FLI1 expression: high (no doxycycline) -0.00919 | 2.8 µM, library screen: screen3, EWS-FLI1 expression: low (doxycycline-induced shRNA knockdown) 0.0174 | 8.3 µM, library screen: screen3, EWS-FLI1 expression: high (no doxycycline) 0.0134 | 8.3 µM, library screen: screen3, EWS-FLI1 expression: low (doxycycline-induced shRNA knockdown) 0.0644 | 25 µM, library screen: screen3, EWS-FLI1 expression: high (no doxycycline) 0.0075 | 25 µM, library screen: screen3, EWS-FLI1 expression: low (doxycycline-induced shRNA knockdown) 0.0194

— the supplement of paper PMC6089552
